These results are taken from PubChem BioAssay (Tox21).

The nature of assay [1]: qHTS assay to identify small molecule antagonists of the estrogen related receptor (ERR) signaling pathway from Tox21 library - cell viability counter screen (AID 1224834). Also: nearly all actives have a fitted effect of over 30% in size. Also: potency is read from the fitted curve at half-maximal effect. Put shortly: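 CellTiter-Fluor fluorescence, read after 30 min at 37 C, measures viability of ERR cells. Cells plated at 2,000/well and incubated 6 h before pin-tool compound addition, then exposed 17.5 hours at 37 C.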

Assay [2] deals with Luciferin 4-monooxygenase (Photinus pyralis) (UniProt P08659). The assay can be described thus: qHTS assay to identify small molecule inhibitors of firefly luciferase (AID 1224835). Also: nearly all actives have a fitted effect of over 25% in size. Also: potency is read from the fitted curve at half-maximal effect. The method, boiled down:
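Biochemical qHTS: compounds run as interplate titrations against purified firefly enzyme, with D-luciferin and ATP each at its KM concentration. Light output recorded by CCD imaging.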
(Quantitative high-throughput screening tests each substance at several concentrations.)

Assay [3] is described as follows: qHTS assay to identify small molecule agonists of the constitutive androstane receptor (CAR) signaling pathway - cell viability counter screen (AID 1224836). Also: nearly all actives have a fitted effect of over 45% in size. Also: potency is read from the fitted curve at half-maximal effect. Put shortly: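 HepG2 cells stably carrying hCAR and a CYP2B6-2.2kb reporter were plated 4 h, then given compounds at 15 concentrations plus PK11195 (final 0.75 uM). After 23 h at 37 C, viability was read by CellTiter-Fluor fluorescence.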

Assay [4] is described as follows: qHTS assay to identify small molecule antagonists of the constitutive androstane receptor (CAR) signaling pathway - cell viability counter screen (AID 1224837). Also: nearly all actives have a fitted effect of over 45% in size. Also: potency is read from the fitted curve at half-maximal effect. The method, boiled down:
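Cytotoxicity counter-screen: CellTiter-Fluor fluorescence after 23 h compound exposure (15-point qHTS) in double-stable HepG2-CYP2B6-hCAR cells, with 50 nM CITCO added.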

The target in assay [5] is Nuclear receptor subfamily 1 group I member 3 (Homo sapiens) (UniProt Q14994). Nature of the assay: qHTS assay to identify small molecule antagonists of the constitutive androstane receptor (CAR) signaling pathway (AID 1224838). Also: nearly all actives have a fitted effect of over 40% in size. Also: potency is read from the fitted curve at half-maximal effect. Put shortly:
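Antagonism measured as luciferase signal (ONE-Glo, 30 min, room temperature) in CAR-stimulated cells: HepG2-CYP2B6-hCAR double-stable line exposed 24 hr at 37 C to compound in a 15-point series plus 50 nM CITCO.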

The target is the same in assay [6]. The assay can be described thus: qHTS assay to identify small molecule agonists of the constitutive androstane receptor (CAR) signaling pathway (AID 1224839). Also: nearly all actives have a fitted effect of over 15% in size. Put shortly: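 HepG2 cells stably expressing hCAR and a CYP2B6-2.2kb luciferase reporter were treated with compounds at 15 concentrations plus 0.75 uM PK11195 (final) for 24 h at 37 C; luminescence was read after ONE-Glo addition.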

Assay [7] can be described thus: qHTS assay to identify small molecule antagonists of the estrogen related receptor signaling pathway with the pleiotropic PPARgamma coactivator (PGC) from Tox21 10K library - cell viability counter screen (AID 1224840; active = well fitted cell-killing curve with a large enough effect in the repeat runs, not every such curve was filed as active; also: nearly all actives have a fitted effect of over 40% in size; also: potency is read from the fitted curve at half-maximal effect). Put shortly: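 Counter-screen for cytotoxicity: after 17.5 h compound exposure at 37 C, CellTiter-Fluor reagent added to PGC/ERR cells for 30 min and fluorescence read. Cells were seeded at 2,000 per well 6 h before dosing.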

Assay [8] can be described thus: qHTS assay to identify small molecule agonists of the hypoxia (HIF-1) signaling pathway - cell viability counter screen (AID 1224844; calls by dose curve; also: nearly all actives have a fitted effect of over 50% in size; also: potency is read from the fitted curve at half-maximal effect). The method, boiled down: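 Cytotoxicity measured by CellTiter-Glo ATP luminescence in the wells also read for beta-lactamase signal. Cells were HRE-bla ME-180 (2,000/well, 0.5% dialyzed FBS), exposed to compounds for 17 h at 37C.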

The nature of assay [9]: qHTS assay to identify small molecule agonists of H2AX - cell viability counter screen (AID 1224847; calls by dose curve; also: nearly all actives have a fitted effect of over 30% in size; also: potency is read from the fitted curve at half-maximal effect; as to activity change, negative = cytotoxicity: top concentration of the series differs between compounds). The method, boiled down:
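Wild-type CHO-K1 cells (10% FBS medium) were plated overnight at 37C, exposed to compounds at 15 concentrations for 3 hr at 37C (0.76% DMSO final), and viability was read as CellTiter-Glo luminescence after 30 min at room temperature.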

Assay [10] in a line: qHTS RealTime-Glo MT Cell Viability Assay in HepG2 cells - 24 hour (AID 1224867). Also: nearly all actives have a fitted effect of over 50% in size. Also: potency is read from the fitted curve at half-maximal effect. Put shortly:
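HepG2 cells were seeded at 600 cells/well together with NanoLuc luciferase and a cell-permeant prosubstrate, preincubated 5 h at 37 C/5% CO2, then pin-dosed with compounds in DMSO. Nonlytic luminescence from viable cells was read at each time point.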

Assay [11] can be described thus: qHTS RealTime-Glo MT Cell Viability Assay in HEK293 cells - 32 hour (AID 1224868). Also: nearly all actives have a fitted effect of over 50% in size. Also: potency is read from the fitted curve at half-maximal effect. As to activity change, negative = cytotoxic: top concentration of the series differs between compounds. The method, boiled down: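 HEK293 cells were seeded at 600 cells/well together with NanoLuc luciferase and cell-permeant prosubstrate, preincubated 5 h at 37 C/5% CO2, then given compound in DMSO by pintool. Luminescence from viable-cell prosubstrate reduction was read repeatedly over 40 h.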

Assay [12] can be described thus: A CellTox Green Cytotoxicity Assay to monitor cytotoxicity in HEK293 cells - 0 hour (AID 1224869). Also: nearly all actives have a fitted effect of over 50% in size. Also: potency is read from the fitted curve at half-maximal effect. The method, boiled down: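 Fluorescence from a DNA-binding dye excluded by viable cells was measured repeatedly in the same HEK293 wells (600 cells/well) during continuous compound exposure at 37 C. Each assay gives one read point: 0, 8, 16, 24, 32 or 40 h.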
Assay [13] in a line: qHTS RealTime-Glo MT Cell Viability Assay in HepG2 cells - 40 hour (AID 1224870). Also: nearly all actives have a fitted effect of over 50% in size. Also: potency is read from the fitted curve at half-maximal effect. Put shortly:
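HepG2 cells (600/well) mixed with RealTime-Glo MT reagent, settled 5 h at 37 C/5% CO2 before compound addition. Nonlytic NanoLuc luminescence from viable-cell prosubstrate reduction read repeatedly during 40 h treatment at 37 C.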

Assay [14] deals with Thyrotropin receptor (Homo sapiens) (UniProt P16473). Nature of the assay: qHTS assay to identify small molecule agonists of the thyroid stimulating hormone receptor (TSHR) signaling pathway (AID 1224843; calls by dose curve; also: nearly all actives have a fitted effect of over 45% in size). Put shortly: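 Agonist-mode screen: TSHR HEK293 cells received test chemicals for half an hour at room temperature, then HTRF cAMP detection reagents for one hour prior to fluorescence measurement. Each chemical ran as a 15-concentration series, triplicated.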
Thyrotropin receptor (Homo sapiens), sequence (P16473 whole entry, looked up): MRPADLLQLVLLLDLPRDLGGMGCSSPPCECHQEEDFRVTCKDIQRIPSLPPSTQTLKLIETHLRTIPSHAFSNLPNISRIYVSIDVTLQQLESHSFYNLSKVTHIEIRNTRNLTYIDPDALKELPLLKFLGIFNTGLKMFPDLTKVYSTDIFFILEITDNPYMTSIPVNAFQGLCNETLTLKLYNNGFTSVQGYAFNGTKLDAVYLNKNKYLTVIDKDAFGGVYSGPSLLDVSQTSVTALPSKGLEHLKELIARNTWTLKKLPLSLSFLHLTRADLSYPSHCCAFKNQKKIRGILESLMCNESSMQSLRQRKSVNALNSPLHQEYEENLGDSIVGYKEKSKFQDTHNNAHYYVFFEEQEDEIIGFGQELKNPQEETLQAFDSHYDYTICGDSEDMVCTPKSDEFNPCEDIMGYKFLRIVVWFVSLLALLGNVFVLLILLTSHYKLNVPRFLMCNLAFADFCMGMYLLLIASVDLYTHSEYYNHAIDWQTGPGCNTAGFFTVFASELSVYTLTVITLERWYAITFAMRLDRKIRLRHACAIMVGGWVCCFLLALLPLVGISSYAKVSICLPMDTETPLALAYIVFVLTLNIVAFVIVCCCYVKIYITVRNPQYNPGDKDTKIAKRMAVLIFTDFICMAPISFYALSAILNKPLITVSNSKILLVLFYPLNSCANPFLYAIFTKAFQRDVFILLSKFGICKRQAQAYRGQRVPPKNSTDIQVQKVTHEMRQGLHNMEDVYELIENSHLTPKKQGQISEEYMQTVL

The nature of assay [15]: qHTS assay to identify small molecule agonists of H2AX (AID 1224845; active = well fitted activation curve with a large enough effect in the signal ratio in the repeat runs, not every such curve was filed as active; the % refers to the signal ratio). The method, boiled down: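 Wild-type CHO-K1 cells, plated overnight, exposed 3hr at 37C to 15 concentrations (0.76% DMSO final). Lysed, then HTRF anti-pH2AX (S139) cryptate and anti-H2AX-d2 antibodies, 24 hr room temperature; 665/620 nm emission read.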
The nature of assay [16]: qHTS assay to identify small molecule agonists of the hypoxia (HIF-1) signaling pathway (AID 1224846; active = well fitted activation curve with a large enough effect in the signal ratio in the repeat runs, not every such curve was filed as active; the % refers to the signal ratio). The method, boiled down: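 Compounds added to ME-180 cells carrying hypoxia-response-element beta-lactamase reporter (0.5% dialyzed FBS, 5 h preplating), 17 h at 37C; agonist activity detected by CCF4-AM B/G FRET read-out.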
Assay [17] is described as follows: qHTS assay to identify small molecule antagonists of the estrogen related receptor signaling pathway with the pleiotropic PPARgamma coactivator (PGC) from Tox21 10K library (AID 1224841; call rule not given here). The method, boiled down:
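Luminescence (One-Glo, 30 min at room temperature) after 18 h compound treatment at 37 C of PGC/ERR reporter cells plated at 2,000 cells/well and settled 6 h beforehand.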

A short description of assay [18]: qHTS assay to identify small molecule agonists of the estrogen related receptor signaling pathway with the pleiotropic PPARgamma coactivator (PGC) from Tox21 10K library (AID 1224842). Also: nearly all actives have a fitted effect of over 15% in size. Put shortly: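 PGC/ERR reporter cell line, 2,000 cells per well, incubated 6 h at 37 C before 23 nL compound in DMSO was added. After 18 h at 37 C, One-Glo luminescence read following 30 min at room temperature.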

The nature of assay [19]: qHTS assay to identify small molecule antagonists of the estrogen related receptor (ERR) signaling pathway from Tox21 library (AID 1224848). Also: nearly all actives have a fitted effect of over 50% in size. The method, boiled down: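 Quantitative high-throughput format: ERR reporter cells (2,000/well) pre-incubated 6 h, treated 18 h at 37 C with compounds in DMSO alongside positive and negative controls, then read by ONE-Glo luminescence.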

Assay [20] in a line: qHTS assay to identify small molecule agonists of the estrogen related receptor (ERR) signaling pathway from Tox21 library (AID 1224849; calls by dose curve; also: nearly all actives have a fitted effect of over 15% in size). As to conditions: ERR reporter cell line, ONE-Glo luciferase, 18 h; at 92.4 µM (top of the series). The method, boiled down: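 Luminescent agonist read-out (One-Glo, 30-minute room-temperature incubation) following 18-hour compound treatment at 37 C of the ERR cell line, which had been plated 6 hours before dosing.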

The structures appear in SMILES notation. Values joined by “and” are separate entries in the source; they are usually repeats but may differ in a detail not shown here. Equal values may be shown once. A number with no mark means an inactive call. Inconclusive results are not listed. Active and inactive are the calls of the source. Unless noted, calls follow the shape of the dose curve; as a rule, active = well fitted curve in the direction sought with a large enough effect in the repeat runs; inconclusive = weak or mixed curves; inactive = no such curve, though single readings can be large; an effect the other way counts as inactive or inconclusive.
% is scaled to controls: 0 for no effect and ±100 for the full control effect.

Nuclear receptor subfamily 1 group I member 3 (Homo sapiens), sequence (Q14994 whole entry, looked up): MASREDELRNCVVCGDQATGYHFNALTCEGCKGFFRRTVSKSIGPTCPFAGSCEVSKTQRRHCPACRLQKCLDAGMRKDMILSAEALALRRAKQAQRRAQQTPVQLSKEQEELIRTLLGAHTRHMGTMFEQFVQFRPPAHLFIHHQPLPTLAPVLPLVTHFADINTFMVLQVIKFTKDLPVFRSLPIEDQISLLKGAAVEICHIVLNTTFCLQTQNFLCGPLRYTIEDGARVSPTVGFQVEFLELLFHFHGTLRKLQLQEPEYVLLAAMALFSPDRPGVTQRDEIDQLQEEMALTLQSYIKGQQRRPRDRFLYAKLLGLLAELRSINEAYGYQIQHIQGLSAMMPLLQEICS
Luciferin 4-monooxygenase (Photinus pyralis), sequence (P08659 whole entry, looked up): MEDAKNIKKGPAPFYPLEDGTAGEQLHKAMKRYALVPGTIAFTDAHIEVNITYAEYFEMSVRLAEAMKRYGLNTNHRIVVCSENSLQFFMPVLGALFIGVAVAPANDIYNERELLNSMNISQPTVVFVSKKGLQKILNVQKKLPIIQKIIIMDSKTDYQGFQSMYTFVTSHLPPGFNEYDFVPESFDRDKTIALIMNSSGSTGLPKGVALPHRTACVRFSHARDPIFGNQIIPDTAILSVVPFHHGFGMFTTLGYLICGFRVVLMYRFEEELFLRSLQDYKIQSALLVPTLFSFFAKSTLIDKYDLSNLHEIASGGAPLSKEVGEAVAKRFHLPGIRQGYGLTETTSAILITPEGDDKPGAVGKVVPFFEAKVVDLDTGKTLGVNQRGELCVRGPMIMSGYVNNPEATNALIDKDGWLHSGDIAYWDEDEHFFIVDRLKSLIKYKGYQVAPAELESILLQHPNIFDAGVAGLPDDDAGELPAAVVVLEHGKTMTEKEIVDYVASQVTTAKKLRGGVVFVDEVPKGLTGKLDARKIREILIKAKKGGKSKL

With `CN(C)c1ccc(C(=C2C=CC(=[N+](C)C)C=C2)c2ccc(N(C)C)cc2)cc1`, the Potency was 9.64 µM (active) and 12.2 µM (active) and 13.3 µM (active) in assay [1]; 17.7 µM (active) and 35.6 µM (active) and 17.4 µM (active) in assay [2]; 7.66 µM (active) and 6.86 µM (active) and 5.96 µM (active) in assay [3]; 8.59 µM (active) and 7.7 µM (active) and 5.31 µM (active) in assay [4]; 27.2 µM (active) and 27.3 µM (active) and 13.3 µM (active) in [5]; 9.64 µM (active) and 4.33 µM (active) and 11.9 µM (active) in assay [7]. Further, the Potency in assay [8] is 19.4 µM (active) and 54.9 µM (active); in assay [9], 3.17 µM (active) and 12.7 µM (active) and 13.9 µM (active); in assay [10], 24.4 µM (active) and 24.5 µM (active) and 10.7 µM (active); in assay [11], 2.74 µM (active) and 6.92 µM (active) and 2.39 µM (active); in [13], 34.5 µM (active) and 43.6 µM (active) and 26.8 µM (active). Moreover, the Potency result in [6] and in assay [12] was “inactive” in each case.
As for `NC[C@H]1O[C@H](O[C@H]2[C@H](O[C@@H]3O[C@H](CO)[C@@H](O)[C@H]3O)C(O)[C@H](N)C[C@@H]2N)[C@H](N)[C@@H](O)[C@@H]1O` (some centres not stated), the viability change, negative = cytotoxic in assay [1] is 2.75% [at 8.39 µM]; in assay [3], 0.325% [at 8.39 µM]; in assay [7] it was 0.247% [at 8.39 µM]. For the same compound, the activity change, negative = inhibition in assay [2] was 6.81% [at 10.5 µM]. Moreover, the activity change, negative = cytotoxicity in assay [4] is 3.7% [at 8.39 µM]; in assay [8] it was -1.39% [at 6.97 µM]; in assay [9] it was -3.49% [at 14 µM]; in [10] it was -0.277% [at 6.97 µM]. Further, in assay [5], the activity, negative = inhibition is -13% [at 8.39 µM]. Also, the activation in assay [14] is -0.16% [at 8.39 µM]; in [16], -1.07% [at 7.01 µM]. Also, the activation (H2AX phosphorylation) in assay [15] is -1.16% [at 14 µM]. The activity change, negative = cytotoxic in assay [11] is 4.84% [at 6.97 µM].
Turning to `CC(C)(C)c1ccc(C(O)CCCN2CCC(C(O)(c3ccccc3)c3ccccc3)CC2)cc1` (configuration not stated), the Potency was 11.9 µM (active) in assay [1]; 23.7 µM (active) in assay [3]; 26.6 µM (active) in assay [4]; 26.6 µM (active) in [5]; 34.8 µM (active) in assay [9]; 6.01 µM (active) in assay [10]. In addition, the Potency in assay [11] and in assay [13] was 4.77 µM (active) throughout. For the same compound, the Potency entry in assay [2], in [6] and in assay [12] was “inactive” in each case.
Take `CCCCOC(=O)CO`: the Potency entry in assay [1], in [2], in assay [3], in [4], in [5] and in [6] was “inactive” throughout. For the same compound, the Potency entry in assay [7], in assay [8], in assay [15], in [16], in assay [9] and in [10] was “inactive” throughout. Moreover, the Potency entry in assay [11], in assay [12] and in assay [13] was “inactive” each time.
Regarding `CCCCOC(=O)CC`, the Potency entry in assay [1], in [2], in assay [3], in [4], in [5] and in assay [7] was “inactive” each time. The Potency entry in assay [14], in [8], in assay [15], in assay [16], in assay [10] and in assay [11] was “inactive” each time. Further, the Potency entry in [12] and in [13] was “inactive” throughout.
Regarding `O=C1CCCCCCCCCCCCCCCO1`, the Potency entry in assay [1], in [2], in assay [3], in assay [4], in [5] and in assay [7] was “inactive” each time. The Potency entry in assay [17], in assay [18], in assay [14], in [16], in assay [9] and in [19] was “inactive” throughout. Also, the Potency entry in assay [10], in assay [11] and in assay [13] was “inactive” in each case. In addition, in [20], the activity change, positive = activation was -5.05%.
On to `CCCC(=O)OCCc1ccccc1`, for which the Potency entry in assay [1], in assay [3], in [4], in assay [5], in assay [7] and in [14] was “inactive” throughout. Besides, the Potency entry in assay [8], in assay [15], in assay [16], in [9], in [10] and in [11] was “inactive” each time. Besides, the Potency result in assay [13] is “inactive”. The results for the Potency in assay [2] and in assay [12] were 79.6 µM (active) and 43.6 µM (active), respectively.
